High-throughput results (PubChem BioAssay)
Artemis endo inh – inhibitors of human Artemis endonuclease activity; AID 686954; Q96SD1; recombinant Artemis, quenched FAM hairpin cleavage fluorescence; inhibition, % at 10 µM; 0.78% of 30,000 active;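 active = at 10 µM dose, at least 30% inhibition, measured as corrected fluorescence normalized to stimulator and neutral control wells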
Target sequence (Q96SD1 whole entry, looked up): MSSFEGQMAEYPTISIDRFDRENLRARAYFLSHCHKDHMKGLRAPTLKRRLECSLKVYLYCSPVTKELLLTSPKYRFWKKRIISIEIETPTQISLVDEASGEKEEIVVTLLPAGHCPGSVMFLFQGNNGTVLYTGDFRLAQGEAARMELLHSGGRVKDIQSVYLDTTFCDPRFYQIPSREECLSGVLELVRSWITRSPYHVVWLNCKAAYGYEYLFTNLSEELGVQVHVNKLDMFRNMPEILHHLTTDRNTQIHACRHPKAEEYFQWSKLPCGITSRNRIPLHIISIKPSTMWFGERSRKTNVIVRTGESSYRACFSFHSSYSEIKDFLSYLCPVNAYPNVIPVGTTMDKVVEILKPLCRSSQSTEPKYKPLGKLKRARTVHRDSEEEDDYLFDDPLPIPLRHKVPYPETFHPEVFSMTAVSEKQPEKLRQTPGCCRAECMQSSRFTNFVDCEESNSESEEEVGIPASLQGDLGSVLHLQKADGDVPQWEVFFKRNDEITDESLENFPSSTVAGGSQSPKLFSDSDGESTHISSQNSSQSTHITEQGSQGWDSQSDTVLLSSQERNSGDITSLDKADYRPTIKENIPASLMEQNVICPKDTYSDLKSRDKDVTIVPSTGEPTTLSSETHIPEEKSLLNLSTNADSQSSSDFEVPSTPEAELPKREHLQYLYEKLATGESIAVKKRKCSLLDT
Starred values were filed as active, the others as inactive. The entries come from a sample that favours hits as a whole.

SMILES | Artemis endo inh
Cc1cccc(C)c1NC(=O)CN1C(=O)S/C(=C\c2cccn2-c2cccc(C(=O)O)c2)C1=O | 22.0
O=c1cc(-c2ccccc2)nc2nc(-c3ccccc3)[nH]n12 | 5.1
CCN(CC)c1ccc(/C=N/Nc2nc3ccccc3[nH]2)c(O)c1 | 37.6*
CCCN(CCC)CC(=O)Nc1cccc2c1OCO2 | -1.4
COc1ccc(C2NC(=O)NC3=C2CCc2ccccc23)cc1 (stereo unspecified) | 43.8*
COc1ccc(/C=N/NC(=O)c2nn(-c3ccc(C)c(C)c3)c(=O)c3ccccc23)cc1 | 12.7
CCCC(C(=O)Nc1nccs1)c1ccccc1 (stereo unspecified) | 6.5
CCCn1c(SCC(=O)NCc2ccccc2)nnc1-c1ccncc1 | -4.4
Cc1c(Cl)cccc1Nc1nc(N)nc(CN2CCCCCC2)n1 | 3.8
Cc1ccc(C(=O)Oc2cc(C)n(C)c(=O)c2)cc1 | 0.7
CCc1nc2sc(C)c(C)c2c(=O)n1CCO | -2.1
CCCc1cc2c(cc1NC(=O)c1ccc(Br)cc1)OCO2 | 4.3
N#Cc1c(NC(=O)CSc2ccccn2)oc(-c2ccccc2)c1-c1ccccc1 | 8.8
COC(=O)c1ccc(NC(=O)C2CCCN2S(=O)(=O)c2ccc(F)cc2)cc1 (stereo unspecified) | 7.9
c1ccc(-c2nnc3sc(-c4csc5c4CCCC5)nn23)cc1 | 32.2*
O=C(COC(=O)C1CC(=O)N(c2ccc3c(c2)OCCO3)C1)Nc1ccc2c(c1)CCC2 (stereo unspecified) | -6.9
O=[N+]([O-])c1ccc(/C=N/Nc2nc(-c3ccccc3)c3cc(Br)ccc3n2)o1 | 57.5*
CCOC(=O)c1c(NC(=O)CSc2nnc3c(n2)[nH]c2ccccc23)sc2c1CCN(C)C2 | 42.0*
O=C(N/N=C/c1ccc(-c2ccc(S(=O)(=O)Nc3ncccn3)cc2)o1)c1cc2ccccc2cc1O | 33.2*
BrC(=C\c1ccccc1)/C=N/N1CCN(c2ccccn2)CC1 | -0.5
COCc1cc(=O)n2[nH]c(-c3ccsc3-n3c(C)ccc3C)cc2n1 | 23.7
O=C(Oc1ccc([N+](=O)[O-])cc1)c1cc(-c2ccccc2)nc2ccccc12 | -0.9
N=c1c(C(=O)NCc2ccc(F)cc2)cc2c(=O)n3ccccc3nc2n1Cc1ccco1 | 29.3
N=c1c(C(=O)NCc2ccco2)cc2c(=O)n3ccccc3nc2n1Cc1ccccc1 | 22.8
Nc1ccc2c(c1)C(=O)C(=O)c1ccccc1-2 | 71.1*
SMILES | Artemis endo inh
CCCCn1c(=NC(=O)c2ccc3c(c2)OCO3)c(C#N)cc2c(=O)n3cccc(C)c3nc21 | 40.5*
COc1ccc(-c2nn(-c3ccccc3)cc2C(=O)Nc2nccs2)cc1 | 47.3*
Cc1ccc(/C=N/NC(=O)CC2N=C(Cc3ccccc3)NNC2=O)cc1 (stereo unspecified) | 3.8
Cc1[nH]n(-c2ccccc2)c(=O)c1-c1cccc(Cl)c1 | 6.9
O=C(CN1CCCC1)N/N=C/c1ccc(-c2cccc(Cl)c2)o1 | -0.3
C/C(=N\O)c1ccccc1C(=O)O | 46.1*
O=C(N/N=C/c1ccccc1)c1sccc1OCc1ccc(F)cc1 | 6.3
CCC(=O)Nc1ccc(C(=O)Nc2ccc3c(c2)OCO3)cc1 | 36.3*
O=C(NCC1CCCO1)c1cc(-c2ccco2)nc2ccccc12 (stereo unspecified) | -0.1
Cc1[nH]c2ccc(Br)cc2c(=O)c1CN1CCOCC1 | -4.0
CCOc1cc(CNCc2ccncc2)cc(Br)c1OCc1ccccc1F | 2.0
CCN1C(=O)/C(=C2/C=Cc3ccccc3N2C)OC1=S | 4.9
Cc1c(C#N)c(SCC(N)=O)nc2c1CCCC2 | 5.4
Brc1ccc(-c2cnnc(N3CCCC3)n2)cc1 | -12.4
Cc1cc(NS(=O)(=O)c2ccc(NC(=O)c3ccco3)cc2)no1 | 6.8
CCN(CC)c1ccc(C=Nc2ccc(C#N)cc2)c(O)c1 | 1.9
COCCCn1c(=N)c(C(=O)NC2CCCCC2)cc2c(=O)n3ccccc3nc21 | 1.6
COc1cccc(-c2cn3nc4c(nc3n2)CCCC4)c1 | 35.6*
COc1cccc(-c2cc(C(F)(F)F)n3nc(N)nc3n2)c1 | -2.8
N#Cc1c(NC(=O)CCn2cnc3ccccc3c2=O)oc(-c2ccccc2)c1-c1ccccc1 | 8.4
Cc1snc(S(=O)(=O)/C(C#N)=N/Nc2ccc(C(F)(F)F)cc2)c1C#N | 15.7
N#Cc1c(Sc2ncc(C(F)(F)F)cc2Cl)nsc1C/C=N\OCc1c(F)cccc1Cl | 0.8
CCOC(=O)C1=C(N)n2c(s/c(=C\c3cccs3)c2=O)=C(C(=O)OCC)C1c1cccs1 (stereo unspecified) | 5.0
O=c1cc2[nH]c3ccccc3c(=O)n2nc1-c1ccccc1 | 17.6
CCOC(=O)c1cnc2sc3c(n2c1=O)CCCC3 | -7.6
SMILES | Artemis endo inh
Cc1ccccc1NC(=O)C1CCN(c2cc(-c3ccccc3)nc3ncnn23)CC1 | 6.2
CCOc1cc(C2C(C(=O)c3ccc(C)o3)=C(O)C(=O)N2CCc2ccccc2)ccc1O (stereo unspecified) | 31.8*
OC1(c2ccc(OC(F)F)cc2)CSC(=Nc2cccnc2)N1C1CC1 (stereo unspecified) | -1.9
Cc1cc(N2CCOCC2)nc(SCc2ccc(Cl)cc2Cl)n1 | 1.0
CCCc1nn2c(=O)c(C(c3cccc(Cl)c3)c3c(O)nc4sc(CCC)nn4c3=O)c(O)nc2s1 | 19.2
CCOC(=O)c1c(NC(=O)CSc2nncs2)sc(C)c1C | -4.6
Cc1nc(N2CCC(C)CC2)c2nnn(Cc3ccccc3)c2n1 | 7.1
C#CCOC(=O)C(NC(=O)c1ccccc1)=C1CCCCC1 | -10.0
C=CCSC1=N/C(=C\c2ccc(C)o2)C(=O)S1 | 1.8
O=C(c1ccc2c3c(cccc13)C(=O)N(O)C2=O)N1CCCCC1 | 47.4*
CCOC(=O)C1=C(O)CSC1=Nc1ccccc1 | -1.5
O=C(c1ccco1)N1CCN(C(=O)c2cc(-c3ccncc3)nc3ccc(Br)cc23)CC1 | 10.7
c1ccc(N2CCN(c3nc(NCc4ccco4)c4ccccc4n3)CC2)cc1 | 25.0
COc1ccc2[nH]c(=O)c(CN(CCO)C(=O)c3ccccc3F)cc2c1 | 15.3
O=C(NC12CC3CC(CC(C3)C1)C2)C12CC3CC(C1)CC(n1cnc(Cl)n1)(C3)C2 | -15.0
Fc1cccc(Oc2nc3ccccc3n3cccc23)c1 | -2.4
O=C(c1ccccc1-c1nc2ccccc2[nH]1)N1CCCCC1 | 0.4
Cc1ccc(SCC2CNc3nc4ccccc4c(=O)n32)c(C)c1 (stereo unspecified) | 2.5
O=c1c2ccccc2nc(N/N=C/c2c(O)ccc3ccccc23)n1O | 61.0*
O=C(c1ccccc1-c1ccccc1)N1CCCC1 | -10.7
Cc1ccc(-c2n[nH]c(=S)n2/N=C/C=C\c2ccccc2[N+](=O)[O-])cc1 | 27.0
O=c1oc(/C=C/c2ccco2)nc2sc3c(c12)CCC3 | 1.8
O=C(O)CC(C(=O)O)c1cn(Cc2ccccc2)c2ccccc12 (stereo unspecified) | 2.0
CCn1c(SCC(=O)c2ccc(O)c(O)c2)nnc1-c1ccccc1OC | 30.3*
COC(=O)c1onc(-c2c(C)cc(C)cc2C)c1C(=O)OC | 28.6
SMILES | Artemis endo inh
O=C1CC(SC(=Nc2ccccc2)Nc2ccccc2)C(=O)N1c1cccc(Cl)c1 (stereo unspecified) | -0.2
CN(C)c1ccc(/C=N/NC(=O)CN(c2cccc(Cl)c2)S(C)(=O)=O)cc1Br | 14.0
CCCC(=O)Nc1ccc(N2CCOCC2)cc1 | -12.5
CCOc1ccc(/C(O)=C2\C(=O)C(=O)N(c3cc(C)on3)C2c2ccccc2OC)cc1 (stereo unspecified) | 3.3
Cc1ccccc1NC(=O)CN1C(=O)S/C(=C\c2cccn2-c2cccc(C(=O)O)c2)C1=O | 22.4
CC(C)n1c(=N)c(C(=O)NCCc2ccccc2)cc2c(=O)n3ccccc3nc21 | 1.6
